Screen size: about 310,000 compounds; about 14,000 (4.5%) showed an effect of 50% or more. Effects have a minus sign here. The sample as a whole holds a higher share of strong results than the screen did.
Biological target: human ether-à-go-go-related gene (hERG) potassium channel (human, UniProt Q12809)
Assay: primary screen, population patch clamp on CHO cells stably expressing hERG; higher = less effect of the substance
Description: Briefly, Chinese hamster ovary (CHO) cells stably expressing the hERG channel were dislodged from tissue culture flasks and dispensed into PPC plates. […] During the recording, background leak currents were estimated by a 100 ms step to -80 mV from an initial holding potential of -70 mV and subtracted from the subsequent current measurement. The campaign was conducted in two phases using slight differences in recording protocol. In the first phase, the initial voltage pulse used a 100 ms step to -30 mV from a holding potential of -70 mV, a 2 s conditioning step to +25 mV, and a 2 s test step to -30 mV. During the second phase of the screen, the potential during the conditioning step was raised to +45 mV. In both phases of the campaign, a secondary voltage pulse was applied using the same parameters as the second phase initial pulse. The initial and secondary pulses were applied in the absence of compound, and upon application of 1 μM and 10 μM test concentrations. […]
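Note: peak tail current of the secondary pulse compared with the same well before compound.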

human ether-à-go-go-related gene (hERG) potassium channel, sequence (Q12809 whole entry, looked up): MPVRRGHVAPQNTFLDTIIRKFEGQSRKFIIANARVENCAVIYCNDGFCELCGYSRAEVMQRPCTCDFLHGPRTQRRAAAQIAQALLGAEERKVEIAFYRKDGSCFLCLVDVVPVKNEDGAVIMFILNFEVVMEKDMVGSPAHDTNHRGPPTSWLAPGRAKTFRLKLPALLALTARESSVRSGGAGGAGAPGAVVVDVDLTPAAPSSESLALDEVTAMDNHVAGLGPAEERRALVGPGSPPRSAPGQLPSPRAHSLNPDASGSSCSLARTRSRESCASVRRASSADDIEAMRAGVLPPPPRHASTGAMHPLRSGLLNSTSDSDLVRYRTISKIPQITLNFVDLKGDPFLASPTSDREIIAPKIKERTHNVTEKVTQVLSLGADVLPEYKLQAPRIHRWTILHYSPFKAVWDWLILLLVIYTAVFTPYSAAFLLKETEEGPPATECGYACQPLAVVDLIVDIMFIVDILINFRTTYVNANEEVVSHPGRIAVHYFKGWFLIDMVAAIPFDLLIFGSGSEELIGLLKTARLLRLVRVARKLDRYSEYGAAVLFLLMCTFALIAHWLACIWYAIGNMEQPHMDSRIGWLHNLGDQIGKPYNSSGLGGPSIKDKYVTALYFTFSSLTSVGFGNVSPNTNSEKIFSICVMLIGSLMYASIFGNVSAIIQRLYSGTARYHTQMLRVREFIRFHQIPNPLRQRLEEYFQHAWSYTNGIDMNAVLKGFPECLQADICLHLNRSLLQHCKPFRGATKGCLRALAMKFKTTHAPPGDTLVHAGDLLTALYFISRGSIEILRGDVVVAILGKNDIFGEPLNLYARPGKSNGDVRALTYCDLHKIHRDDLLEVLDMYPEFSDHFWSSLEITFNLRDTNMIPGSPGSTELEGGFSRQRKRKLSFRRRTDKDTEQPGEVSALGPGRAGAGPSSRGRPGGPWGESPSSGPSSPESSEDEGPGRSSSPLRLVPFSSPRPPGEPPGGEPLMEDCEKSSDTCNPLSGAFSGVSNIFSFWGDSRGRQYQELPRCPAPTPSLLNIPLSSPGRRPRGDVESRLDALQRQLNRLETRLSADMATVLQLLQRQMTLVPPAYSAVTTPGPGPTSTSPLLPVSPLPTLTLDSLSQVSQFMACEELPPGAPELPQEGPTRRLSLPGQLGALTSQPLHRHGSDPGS

Structure (SMILES)	hERG current change (%, negative = inhibition) at 10uM [%]
COc1ccc(Cl)cc1NC(=O)C1CCN(C(=O)C2CC(=O)N(c3ccc(C)cc3)C2)CC1 (stereo not shown)	-60.4
COC(=O)CCCNC(=O)CC1C(=O)NCCN1Cc1ccoc1 (stereo not shown)	22.1
O=C(c1cnc2sccn2c1=O)N1CCN(c2ccccc2Cl)CC1	-2.33
O=C(OCC(=O)N1CCCc2ccccc21)c1ccc(Cl)nc1	-3.94
COC(=O)c1ccc(NC(=O)COc2cccc(-n3cnnn3)c2)cc1	6.77
CCn1c(SCc2c(Cl)cccc2Cl)nnc1-c1nn(-c2ccccc2)ccc1=O	-66.1
Cc1ccc(CN2C(=O)C(C)Nc3ncnc(N4CCN(c5ccccn5)CC4)c32)cc1.O=C(O)C(F)(F)F (stereo not shown)	-56.1
COc1nnc(-c2ccc(N3CCOCC3)c(NC(=O)c3ccccc3)c2)c2ccccc12	-19.5
COc1ccc(NC(=O)CSc2nnc(Cc3ccccc3)c(=O)n2N)c(OC)c1	-18.1
O=C(c1ccco1)N1N=C(c2ccc(Br)cc2)CC1c1ccco1 (stereo not shown)	18.5
COc1ccc2cc3cc(C(=O)NCCN4CCc5ccccc5C4)oc3nc2c1	-63.3
CCOC(=O)C1=C(C)N(CC(C)C)C(=O)/C1=C\c1ccc(OCC(=O)Nc2ccccc2)cc1	-9.9
COc1cc(C(C)=O)ccc1OCCN1CCC(Cc2ccccc2)CC1.O=C(O)C(=O)O	-91
CC(=O)Nc1sc2c(c1CN1CCN(c3ccccn3)CC1)CCCC2	-55.3
Cn1c(CNC(=O)c2ccccc2)nnc1SCC(=O)N1CCN(c2ccccc2)CC1	1.77
Cc1cc(NC(=O)CSc2nc3c(sc4ccccc43)c(=O)n2CCCN2CCOCC2)n[nH]1	2
NC(=O)COc1ccc2oc(=O)cc(-c3cc4ccccc4o3)c2c1	7.27
O=C(OCC(=O)N1CCN(C(=O)c2ccco2)CC1)c1ccccc1Cc1ccccc1	-56.3
COc1ccc(CC(=O)NCc2nnc(SCC(=O)Nc3nccs3)n2C)cc1	17.3
COc1ccc(NC(=O)/C(=C/c2cccs2)NC(=O)c2ccco2)cc1	-21.1
O=C(c1cccs1)N1CCN(c2nc3c(F)cc(F)cc3s2)CC1	-50.1
CC1(C)CC(=O)c2c(O)c(-c3ccccc3)c(=O)n(-c3ccccc3)c2C1	-6.83
COC(=O)c1ccc(-n2cncn2)c([N+](=O)[O-])c1	12

Structure (SMILES)	hERG current change (%, negative = inhibition) at 10uM [%]
Nc1ccccc1C#Cc1ccc([N+](=O)[O-])cc1	1.66
COc1ccc(C2=Nn3c(nnc3-c3ccccn3)SC2)cc1OC	-34.3
COCCN1CCN(Cc2cn(C)nc2-c2cccc(Cl)c2)CC1	-15.7
CC1CN(C2=NC(=O)/C(=C/c3ccncc3)S2)CC(C)O1 (stereo not shown)	-14.5
CCCCN(CC)CCCNC(=O)c1cn(C)c2ccc(S(=O)(=O)N(C)C3CCCCC3)cc2c1=O	-73.2
S=C(NCc1ccccc1)NCc1cccc(CNC(=S)NCc2ccccc2)c1	21.7
CN1CCN(c2ccc(Cl)cc2NC(=O)/C=C/c2cccc(F)c2)CC1	-69.9
Clc1ccc2[nH]c3c(NCC4CCCO4)ncnc3c2c1 (stereo not shown)	-16.2
Cc1ccc(NC(C)C(=O)N/N=C/c2ccc([N+](=O)[O-])s2)cc1 (stereo not shown)	8.3
Cc1c(/C=N\NC(=O)C2(C)CC2(Cl)Cl)cnn1C (stereo not shown)	5.55
CN1CCN(C(=O)CCn2c(=O)c3cccn3c3cccnc32)CC1	8.62
Cc1nn(-c2ccccc2)c2c1C(O)CC(C)(C)C2 (stereo not shown)	17.8
CCn1c(SCc2ccc(F)cc2)nnc1-c1nn(-c2ccccc2)ccc1=O	-35.1
O=C(CSc1ccccn1)NCc1ccc2c(c1)OCO2	3.5
C=CCn1c(SCC(=O)Nc2ccc(C(=O)OCC)cc2)nnc1-c1cccs1	16.7
Cn1c(=O)n(Cc2ccccc2Br)c2ccccc21	-10.3
Cc1nc2ccccc2c(=O)n1-c1cccc(O)c1	14.1
CCC1CCc2sc(C(=O)NCC(c3ccc(OC)cc3)N3CCOCC3)cc2C1 (stereo not shown)	-5.82
COc1ccc(OC)c(NC(=O)C2CCCN(S(=O)(=O)c3c(C)noc3C)C2)c1 (stereo not shown)	-16.8
COC(=O)CN1C(=O)[C@H]2[C@@H](c3ccc(C)o3)N3C(=O)CN(CCO)C(=O)[C@@]3(C)[C@H]2C1=O	-2.13
COc1ccc(C[C@H]2CN3C(=NC[C@@H]3Cc3ccc(O)cc3)N2CCNC(=O)c2ccc(C)c(Br)c2)cc1	-74.3
CN1CCN(NC(=O)/C=C/c2cccc(Cl)c2)CC1	-6.09
Nc1cc(N)nc(SCC(=O)c2ccc3c(c2)NC(=O)CO3)n1	8.41

Structure (SMILES)	hERG current change (%, negative = inhibition) at 10uM [%]
O=C(Nc1ccc(F)cc1)N1CCN(CCc2ccccc2)CC1	-52.3
CC(Oc1ccccc1)C(=O)N1CCN(c2ccc(N3CCCCC3)nn2)CC1 (stereo not shown)	-28.5
Cc1c(C=O)c2ccccc2n1CC(=O)NCc1ccc2c(c1)OCO2	21.8
COC(=O)c1ccc(N2CCN(c3ccccc3)CC2)c(NC(=O)C2CC2)c1	-35.6
O=C(CNC(=O)C1COc2ccccc2O1)N/N=C\c1ccccc1Cl (stereo not shown)	4.64
CSc1ccccc1NC(=O)CN(C)C(=O)Cc1c[nH]c2ccccc12	-0.585
O=C(Cn1c(=O)oc2cc(S(=O)(=O)NCc3ccccc3)ccc21)N1CCCC1	15.2
CCOc1ccc(NC(=O)CCC(=O)Nc2cc(OC)c(NC(=O)c3ccco3)cc2OC)cc1	10.4
COc1ccc(Br)cc1CN1C(=O)NC2(CCCCCC2)C1=O	10.4
Clc1ccc(Nc2ccc(NCc3ccccc3)nn2)cc1	-37.8
CCOc1cc(NS(=O)(=O)c2ccc(NC(C)=O)cc2)c(OCC)cc1NC(=O)C(C)C	10.3
CCCCOc1ccc(C(=O)Nc2ccc(N3CCN(C(=O)C(C)C)CC3)cc2)cc1	6.91
CC(C)C(=O)Nc1ccc(S(=O)(=O)N2CCC(c3nc4ccccc4[nH]3)CC2)cc1	-42.7
O=C1CCC(C(=O)N2CCCC2)CN1CCc1cccc(F)c1 (stereo not shown)	4.37
CC(C)n1cc(CN2CCC(Oc3ccc(C(=O)N4CCCCC4)cc3)CC2)cn1	-31.6
O=C(O)c1ccc(CNC(=O)c2ccc(S(=O)(=O)N3CCCCC3)cc2)cc1	-1.88
CS(=O)(=O)Nc1cccc(C2=NN(C(=O)c3cccc(F)c3)C(c3cccs3)C2)c1 (stereo not shown)	3.75
CC(=O)Nc1ccc(S(=O)(=O)NCc2ccc(C(=O)NCCCN3CCC(C)CC3)cc2)cc1	19.7
CCN1CCN(c2nc(-c3ccccn3)nc3ccccc23)CC1	-56.3
COC(=O)C(c1ccccc1)N1CCCCCC1.Cl (stereo not shown)	10.8
CCCCc1ccc(-c2nc(N)n[nH]2)cc1	6.27
COC(=O)c1ccc(CNC(=O)COC(=O)C2CC3C=CC2C3)cc1 (stereo not shown)	11.2
O=C(CN(C1CCCCC1)S(=O)(=O)c1ccc(Br)cc1)NCc1ccncc1	-72.9

Structure (SMILES)	hERG current change (%, negative = inhibition) at 10uM [%]
CCn1c(CCNC(=O)c2cccs2)nnc1SCC(=O)NC1CCCCC1	0.651
Clc1ccccc1Cn1nnc(-c2ccccc2)n1	4.02
CN1CCN(c2nc(-c3ccccc3O)nc3ccccc23)CC1	9.47
O=C1C(NS(=O)(=O)c2ccc(Br)cc2)=C(N2CCCCC2)C(=O)c2ccccc21	-33.1
CNC(=O)c1ccc(-c2cc(C(F)(F)F)nn2C)s1	17.6
O=c1[nH]c2ccccc2n1CCCOc1ccccc1	4.34
COc1cccc(CC(Cc2nc3ccccc3[nH]2)c2nc3ccccc3[nH]2)c1 (stereo not shown)	-33
C/C(=N/NC(=O)c1ccc2c(c1)OCO2)c1ccc(NC(=O)c2ccc(F)cc2)cc1	9.33
O=C(NC1CCN(C(=O)Nc2cccc(Cl)c2)CC1)C1CCCCC1	13.1
CCOC(=O)N1CCC(NC(=O)CSCc2nc(-c3cccc(OC)c3)oc2C)CC1	-17.6
Cc1nn(-c2ccccc2)c(N2CCCC2)c1/C=N/NC(=O)c1ccccc1O	-2.88
O=C(CN1CCN(CC(=O)Nc2ccccc2Cc2ccccc2)CC1)Nc1ccccc1Cl	20
COc1ccc(N2CCN(CC(O)COC(c3ccc(F)cc3)c3ccc(F)cc3)CC2)cc1.O=C(O)C(=O)O (stereo not shown)	-81.6
S=c1[nH]ncn1/N=C/c1ccc(N2CCOCC2)cc1	14.9
COC(=O)c1nc2cc3c(cc2c(C)c1C(=O)OC)OCO3	10.8
Cc1ccc(NC(=O)CN(C)C(=O)c2ccc(Cl)c([N+](=O)[O-])c2)cc1	-52.1
C#CC[N+]1(CC#Cc2ccccc2)CCCC1.[I-]	-1.53
CC(C)Cn1c(N)c(C(=O)COC(=O)c2cc(-c3ccccc3)nc3ccccc23)c(=O)n(C)c1=O	-8.18
O=C(NNS(=O)(=O)c1ccc([N+](=O)[O-])cc1)C(=O)Nc1cccc(C(=O)O)c1	11.9
COc1ccc2ccccc2c1CNCc1ccc(C)cc1.O=C(O)C(=O)O	-69.7
Cn1c(=O)c2c(ncn2CC(=O)Nc2ccc3c(c2)OCO3)n(C)c1=O	3.43
O=S(=O)(NCC(c1cccnc1)N1CCN(Cc2ccccc2)CC1)c1ccccc1 (stereo not shown)	-68.9

Reference: PMC4336329 (PLoS ONE, 2015)
